# Assay outcomes as filed in PubChem BioAssay.
# Mtb hypoxia inh – PubChem AID 1159583. M. tuberculosis hypoxia-regulated fluorescent reporter, fluorescence. fluorescence inhibition, % (concentration not given with the values). 0.1% of 300,000 active; in the data active = fluorescence inhibition mostly above about 23%, no sharp cut-off; inactive = mostly below about 17%
# VHR inh abs – VHR1 phosphatase inhibitors, primary screen, biochemical, absorbance, uHTS. Dual specificity protein phosphatase 3 (Homo sapiens), P51452. recombinant VHR phosphatase, pNPP absorbance. inhibition, % at 13.3 µM. 0.52% of 290,000 active. AID 1654, 2009; in the data active = inhibition above about 50%
# Target sequence (P51452 whole entry, looked up): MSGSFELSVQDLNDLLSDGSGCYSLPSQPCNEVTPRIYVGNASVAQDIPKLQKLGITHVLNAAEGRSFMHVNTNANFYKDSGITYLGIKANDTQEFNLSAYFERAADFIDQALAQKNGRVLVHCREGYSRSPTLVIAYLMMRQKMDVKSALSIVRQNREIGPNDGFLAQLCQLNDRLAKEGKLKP
# CCHFV vOTU inh – CCHFV vOTU protease inhibitors, primary screen, biochemical, Pep-AMC substrate, fluorescence. Crimean-Congo hemorrhagic fever virus L polyprotein viral ovarian tumor (vOTU) protease …. inhibition, % at 11.5 µM. 0.55% of 370,000 active; in the data active = inhibition above about 30%; note: 0% = vehicle wells with enzyme and 100% = no enzyme wells
# PriA SSB inh – inhibitors of Klebsiella pneumoniae PriA binding to SSB C-terminal tail, primary screen, biochemical, AlphaScreen | PriA–SSB C-terminal tail interaction (Klebsiella pneumoniae) | AlphaScreen SSBct-PriA binding, biotinylated peptide | inhibition, % at 33 µM | 0.6% of 430,000 active; in the data active = inhibition mostly above about 37%, no sharp cut-off; inactive = mostly below about 20%;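 note: plate controls were negative control peptide for no effect and reference peptide for full effect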
# SARS 3CLpro inh – SARS-CoV 3CLpro protease inhibitors, primary screen, biochemical, quenched FRET | recombinant SARS-CoV 3CLpro, quenched FRET peptide cleavage | Replicase polyprotein 1ab (Severe acute respiratory syndrome coronavirus), P0C6X7 | inhibition, % at 6 µM | 0.14% of 290,000 active; in the data active = inhibition above about 12%
# * = called active by the depositor; / = no result given. Hits are enriched below; roughly 1.3% of the tested compounds scored in any of these assays.
SMILES,Mtb hypoxia inh,VHR inh abs,CCHFV vOTU inh,PriA SSB inh,SARS 3CLpro inh
COC(=O)NN=Cc1ccc(OC/C=C/c2ccccc2)c(OC)c1,9,/,/,1,/
COc1ccc(CNC(=O)NCC2CCCN2c2ccccc2)cc1 (stereo not given),/,/,/,30,/
Cc1ccc(O)c(Nc2c3ccccc3nc3ccccc23)c1,18,52*,-136,61*,-3
CCc1ccc(NC(=O)Cn2c(N3CCOCC3)nc(CC)cc2=O)cc1,/,/,/,-7,/
Cc1ccc(C)c(NC(=O)CN(C)C(=O)c2ccc(S(=O)(=O)N3CCCCCC3)cc2)c1,31*,/,-7,3,/
CCCN(CCC)c1ccc(C(=S)N2CCNCC2)cc1,/,/,/,36*,/
Cc1nn(C)c(C)c1S(=O)(=O)N(CC(=O)NCCCN1CCC(C)CC1)c1ccc(C(C)C)cc1,2,56*,15,-23,6
COc1cccc(N(C(=O)Cn2nnc3ccccc32)C(C(=O)NCc2ccco2)c2cccnc2)c1 (stereo not given),/,24,12,-4,1
COc1ccc(C2=NN(C(=O)CSC3CCCCC3)[C@H](c3ccc(OC)cc3)C2)cc1,/,/,/,3,/
Cc1cc(C)cc(NC(=O)CN(C)S(=O)(=O)c2cccc3nsnc23)c1,10,-4,21,2,2
NS(=O)(=O)c1ccc(NN=C2CCCCC2C2CCCCC2)c([N+](=O)[O-])c1 (stereo not given),8,/,/,40*,/
CCCCCCCCCCCCCCCC[n+]1ccc(C(N)=O)cc1,18,-14,29,0,4
Cn1cccc1C(CNC(=O)c1ccc2c(c1)OCO2)N1CCc2ccccc2C1 (stereo not given),/,/,/,13*,/
O=C(Nc1c(F)cccc1F)N1CCC(COCc2ccc(Cl)cc2)CC1,/,/,/,-5,/
O=C(NCc1cccnc1)c1sc2cc(Cl)ccc2c1Cl,7,50*,-1,0,-7
COc1ccc(F)cc1S(=O)(=O)NCC1CCCN1c1nccs1 (stereo not given),/,/,/,1,/
CCCC(C(=O)NCC1CCCO1)N(C(=O)CNS(=O)(=O)c1ccccc1)c1ccc(F)cc1 (stereo not given),3,58*,10,-7,0
Cc1ccc(NC(=O)c2cc(S(=O)(=O)N3CCCCC3)ccc2N2CCOCC2)cc1S(=O)(=O)N(C)C,26*,/,-1,-12,/
COc1ccc(Nc2cc(C)nc(Nc3ccc(NS(=O)(=O)c4cc(C(C)(C)C)ccc4OC)cc3)n2)cc1,/,/,/,43*,/
O=C(NN=Cc1c(O)n(Cc2ccco2)c(=O)[nH]c1=O)c1ccccc1,/,/,/,-8,/
Clc1cccc(-c2ccccn2)n1,/,/,/,14,/
CC(=O)Nc1cccc(NC(=O)CSc2nc(CC(=O)Nc3ccc4c(c3)OCO4)cs2)c1,/,/,/,0,/
Cc1cc(-c2nnc(NC(=O)C3COc4ccccc4O3)o2)n(C)n1 (stereo not given),/,/,/,44*,/
Cc1ccc(C)c(NC(=S)Nc2ncccc2C)c1,15,35,4,40*,2
COC(=O)c1ccc(NC(=O)CSc2ncc(-c3ccc(OC)cc3)n2C)cc1,/,/,/,-20,/
SMILES,Mtb hypoxia inh,VHR inh abs,CCHFV vOTU inh,PriA SSB inh,SARS 3CLpro inh
Clc1cc2c(c3ncccc13)OCN(CCC1=CCCCC1)C2,/,/,/,95*,/
Cc1cc(C)nc(SCc2ccc(C(=O)O)o2)n1,/,22,10,-15,-3
CC(=NNC(=S)N1CC2CCC(CC2)C1)c1nccs1,/,/,4,57*,/
O=C(OCC(=O)c1ccc(Cl)s1)c1cncc(Br)c1,29*,/,3,3,/
CS(=O)(=O)c1ccc(CC(=O)Nc2nnc(Cc3ccc4c(c3)OCCO4)o2)cc1,/,/,/,47*,/
CN1c2cccc3cccc(c23)N(C)C1c1cccs1,24,21,-1,15,4
O=C1OC(c2cccs2)=N/C1=C\c1ccc(-c2cccc(Cl)c2)o1,11,-4,1,91*,-2
